# In all, about 330,000 compounds went through this assay and about 4,900 (1.5%) were called active.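 The calls were made as follows: active = inhibition above about 50% at the single test dose (limit read from the data); inactive = the rest.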 The entries come from a sample that favours actives as a whole.
# Target: Sentrin-specific protease 7 (Homo sapiens) (UniProt Q9BQF6)
# Test: SENP7 protease inhibitors, primary screen, biochemical, luminescence, uHTS (AID 434973);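 also: plate controls were DMSO with enzyme for no effect and no enzyme buffer wells for full effect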
# Settings: recombinant SENP7, Z-RLRGG-aminoluciferin luminescence, 40 min; at 5 µM; active compounds read high
row,SMILES,inhibition
1,COc1cc(SC)ccc1C(=O)NNC(=O)C1COc2ccccc2O1 (configuration not stated),5.69% (inactive)
2,O=C(O)c1ccccc1NC(=S)NC(NC(=O)c1ccccc1[N+](=O)[O-])C(Cl)(Cl)Cl (configuration not stated),14% (inactive)
3,Cc1n[nH]c(=O)c2c(NC(=O)CSc3cc(Cl)ccc3Cl)oc(C)c12,-0.542% (inactive)
4,CCN(CC)c1ccc(/C=N/NC(=O)CNC(=O)c2cccs2)cc1,2.87% (inactive)
5,CCCOc1ccc(C(=O)NCCc2ccccc2)cc1,78.1% (active)
6,O=C1C2C3C=CC(C3)C2C(=O)N1c1ccc(S(=O)(=O)Nc2nccs2)cc1 (configuration not stated),4.27% (inactive)
7,O=C1CN(C(=O)c2ccccc2F)C(c2ccc(F)cc2)c2cc(F)ccc2N1 (configuration not stated),-0.54% (inactive)
8,Cc1nc(Cl)cc(N/N=C/c2ccccc2)n1,4.74% (inactive)
9,O=C(Nc1ccc2c(c1)OCCO2)c1ccoc1,-0.659% (inactive)
10,CC(C)c1c(O)nc(SCCOc2ccc(Cl)cc2)[nH]c1=O,8.54% (inactive)
11,CN(C)c1cc(-c2ccc(F)cc2)oc(=O)c1Cl,5.73% (inactive)
12,CCOc1ccc(NC(=S)N2CCC(NC(=O)c3ccccc3)CC2)cc1,-5.22% (inactive)
13,CC1CCN(C(=O)C2CCN(S(=O)(=O)N3CCC4(CC3)OCCO4)CC2)CC1,6.94% (inactive)
14,CC(OC(=O)c1ccc2ccccc2n1)C(=O)c1ccccc1 (configuration not stated),55.8% (active)
15,CC(C)(C)c1ccc(C(=O)NCc2ccco2)cc1,-16.4% (inactive)
16,Brc1ccc(-c2noc(-c3ccccc3)n2)o1,88.5% (active)
17,O=C(COC(=O)c1ccncc1)Nc1ccc2c(c1)OCO2,-10.3% (inactive)
18,COCCN(CCOC)c1nc(N)c2c(N)nc3c(c2c1C#N)CC(=O)N3Cc1ccc(Cl)cc1,58.9% (active)
19,CO[C@@H]1[C@@H](OC(N)=O)[C@@H](O)C(Oc2ccc3c(O)c(NC(=O)c4ccc(O)c(CC=C(C)C)c4)c(=O)oc3c2C)OC1(C)C (some centres not stated),-1.54% (inactive)
20,OCCC1CN(Cc2cccc(O)c2)CCN1CCc1ccccc1 (configuration not stated),-3.9% (inactive)
21,COCC(C)n1c(SCC(=O)NC2CCCCC2C)nc2ccccc2c1=O (configuration not stated),-6.63% (inactive)
22,O=[N+]([O-])c1c(NCCO)cc(Sc2nc3ccccc3s2)c2nonc12,79.2% (active)
23,OC(c1nnc(-c2ccccc2)o1)c1cccs1 (configuration not stated),2.83% (inactive)
24,CC(C)COC(=O)n1c(=O)oc2ccc(S(=O)(=O)N3CCCCC3)cc21,-5.94% (inactive)
25,COc1cc(Cl)cc(C2NC(=O)NC(C)=C2C(=O)NCc2ccccc2)c1O (configuration not stated),-4.23% (inactive)

row,SMILES,inhibition
1,CCOC(=O)CSc1nnc(NC(=O)C2CC(=O)N(c3ccc(F)cc3)C2)s1 (configuration not stated),-6.57% (inactive)
2,O=C(Nc1cccc(NC(=O)c2cccc(F)c2)c1)c1ccccc1,-10.7% (inactive)
3,O=C(CSC(=S)N1CCOCC1)c1cc(Br)cc(Br)c1O,1.34% (inactive)
4,CCOC(=O)CSc1nnc(-c2ccc([N+](=O)[O-])cc2)o1,-2.17% (inactive)
5,Cn1ncc(N2CCN(S(=O)(=O)c3ccc(Br)cc3)CC2)c(Cl)c1=O,-5.83% (inactive)
6,COc1ccc(/C=C2\SC(=S)N(CC(=O)NNC(=O)c3ccncc3)C2=O)cc1,5.57% (inactive)
7,O=S(=O)(c1ccc(F)cc1)N1CCN(C(=S)NCc2ccco2)CC1,-0.183% (inactive)
8,CC(C)(C)SCCNC(=O)c1cccc([N+](=O)[O-])c1,0.866% (inactive)
9,CCCc1cc(C(=O)Nc2ccc(C(=O)OC)cc2)cs1,-0.862% (inactive)
10,O=c1oc2cc(O)ccc2cc1-c1ccc(F)cc1,100% (active)
11,COCn1c(C(O)c2ccccc2)cc2ccccc21 (configuration not stated),12.5% (inactive)
12,O=C(Nc1nnc(-c2ccccc2)o1)c1cccc(S(=O)(=O)N2CCOCC2)c1,-5.26% (inactive)
13,Cc1cc(C(=O)Nc2nnc(C3CC3)s2)c(C)s1,77% (active)
14,O=C(NC(=S)N1CCN(Cc2ccccc2)CC1)c1ccccc1,2.02% (inactive)
15,O=C(Nc1ccccc1)c1nnsc1S(=O)(=O)c1ccc(Cl)cc1,7.61% (inactive)
16,Cc1ccnc(NC(=O)CCCOc2ccccc2)c1,-12.2% (inactive)
17,Cc1c(C(=O)Nc2ccccn2)oc2ccc(Br)cc12,65.6% (active)
18,COc1cc(NC(=O)c2cccs2)ccc1NC(=O)c1ccccc1Cl,-1.86% (inactive)
19,Cc1cccc(C)c1Nc1nnc(SCC(=O)Nc2sccc2C#N)s1,8.73% (inactive)
20,O=C(Nc1nnc(C2CC2)s1)c1cc(Cl)sc1Cl,5.7% (inactive)
21,Cc1cnc(C(=O)N2CCCC(N3CCN(c4ccccc4F)CC3)C2)cn1 (configuration not stated),-6.9% (inactive)
22,Cc1ccc(NC(=O)CSCC(=O)Nc2sccc2C#N)cc1,1.52% (inactive)
23,N/C(=N\OC(=O)c1cc(-c2ccccc2)nc2ccccc12)c1ccncc1,-11.9% (inactive)
24,Cc1ccc(/C(N)=N/OC(=O)COc2ccc(Cl)c(C)c2)cc1,-1.43% (inactive)
25,CCN(CC)S(=O)(=O)c1ccc(N2CCOCC2)c(NC(=O)c2ccc(=O)n(C)n2)c1,-0.97% (inactive)

row,SMILES,inhibition
1,CCc1ccc(OCC(=O)OCC(=O)c2c(N)n(C)c(=O)n(C)c2=O)cc1,-1.23% (inactive)
2,CCN(CC)C(=O)CSc1ncnc2c1cnn2-c1ccccc1,2.6% (inactive)
3,CC1CN(C(=S)SCC(=O)c2ccccc2)CC(C)O1 (configuration not stated),1.97% (inactive)
4,CC1CCN(S(=O)(=O)c2ccc(S(=O)(=O)NCc3ccco3)cc2)CC1,-4.7% (inactive)
5,C/C(=N\NC(=S)Nc1ccc(C)cc1)c1cc2ccccc2o1,-0.14% (inactive)
6,Cc1cc(C(=O)Cn2cnc3cc([N+](=O)[O-])ccc3c2=O)c(C)n1CC1CCCO1 (configuration not stated),1.73% (inactive)
7,Clc1ccc(COn2c(-c3ccc(Cl)cc3Cl)nc3ncccc32)cc1,0.814% (inactive)
8,COc1ccccc1N(CC(=O)Nc1ccccc1C(=O)N1CCCC1)S(C)(=O)=O,5.42% (inactive)
9,CC(=O)Nc1ccc(CN2CCC(Oc3ccc(C(=O)N4CCCC4)cc3)CC2)cc1,0.753% (inactive)
10,C/C(=N\NC(=O)c1ccccc1F)c1ccccn1,64.2% (active)
11,Cc1cnc(NC(=O)c2ccccn2)s1,82.8% (active)
12,CC1CCc2sc3nc(N4CCN(CCO)CC4)n4ncnc4c3c2C1 (configuration not stated),-6.6% (inactive)
13,CC[N+]1(CC)CC2=Cc3ccccc3CC2C1 (configuration not stated),5.4% (inactive)
14,COc1ccc(CC(=O)N2N=C(C)CC2(O)C(F)(F)F)cc1 (configuration not stated),-2.12% (inactive)
15,CCCCNC(=O)OC(C)CNC(=O)OC (configuration not stated),-1.91% (inactive)
16,Cc1ccccc1C(=O)Nc1ccc(N2CCCCCC2)cc1,60.8% (active)
17,O=C(COC(=O)c1c2c(nc3ccccc13)CCCC2)c1ccc(Br)s1,14.3% (inactive)
18,O=C(CNCCC1=CCCCC1)Nc1ccccc1N1CCCCCC1,-5.33% (inactive)
19,CCc1ccc(Oc2coc3cc(O)ccc3c2=O)cc1,-2.69% (inactive)
20,O=C(NNc1ccccc1Cl)C(O)(c1cccc(C(F)(F)F)c1)c1cccc(C(F)(F)F)c1,1.97% (inactive)
21,CSCc1ccc(C(=O)Nc2cc(C)cc(C)c2)cc1,75.3% (active)
22,O=C1c2ccccc2C(=O)N1Cc1cc(-c2ccccc2Cl)no1,-0.976% (inactive)
23,Cc1ccc(CSc2nsc(C)c2C#N)cc1,-2.96% (inactive)
24,CCOC(=O)c1cc(S(=O)(=O)NCCc2ccc(OC)c(OC)c2)cn1C,7.17% (inactive)
25,Cc1nn(C)cc1C(=O)c1ccccc1,7.95% (inactive)

row,SMILES,inhibition
1,Cc1ccc(S(=O)(=O)/N=S(\C)C(C)C)cc1 (configuration not stated),-7.18% (inactive)
2,O=C(CC1OC(=O)c2ccccc21)NC1CCCCC1 (configuration not stated),1.77% (inactive)
3,Cc1cc(C)nc(SCc2cn3c(C)cc(C)nc3n2)n1,3.49% (inactive)
4,COc1cccc(Nc2nc(N)c([N+](=O)[O-])c(NCc3ccco3)n2)c1,3.33% (inactive)
5,CCOc1ccc(-n2c(SCC(N)=O)nnc2-c2ccco2)cc1,6.82% (inactive)
6,NC(=O)CSc1nnc(NC(=O)c2ccc3ccccc3c2)s1,-4.32% (inactive)
7,O=C(c1ccc(F)cc1)n1c(=S)nc2ccccn21,96.3% (active)
8,CC1=C(C)CC(C(=O)NC(C)CCc2ccccc2)C(C(=O)O)C1 (configuration not stated),4.76% (inactive)
9,CC(=O)Nc1ccc(S(=O)(=O)Nc2cc(C)cn(Cc3ccc(C)cc3)c2=O)cc1,2.97% (inactive)
10,CC(C)(C)c1ccc(NC(=O)NCc2ccco2)cc1,90.7% (active)
11,COC(=O)c1ccc(S(=O)(=O)N(CCO)Cc2ccccc2)n1C,1.52% (inactive)
12,Fc1ccc2nc(Nc3nc4c(s3)CCCC4)sc2c1,9.46% (inactive)
13,COC(=O)c1ccc(NCC(=O)c2ccccc2)cc1,86.1% (active)
14,COc1ccc(NC(=O)NCc2ccc3c(c2)OCO3)c(OC)c1,6.56% (inactive)
15,O=C(O)Cc1ccc(NC(=O)Nc2cccc3ccccc23)cc1,18.4% (inactive)
16,COCCCNC(=O)[C@H]1N2C(=O)c3ccccc3C2SC1(C)C (some centres not stated),-7.11% (inactive)
17,CCCCN=C(N)/C(C(=O)OCC)=C(\O)c1ccc(OC)cc1,13.1% (inactive)
18,Cc1ccccc1Nc1nc(-c2cccnc2)cs1,54.3% (active)
19,COC(=O)c1ccc(-n2cnc3ccccc32)nc1,-0.937% (inactive)
20,COc1ccc([N+](=O)[O-])cc1-c1nc2ccccc2nc1-c1ccccc1,-0.763% (inactive)
21,O=C(Nc1nc2ccc([N+](=O)[O-])cc2s1)c1ccncc1,85.8% (active)
22,O=C(Nc1ccc2c(c1)CCC2)c1ccc(Br)s1,69.4% (active)

# Reference: PubChem BioAssay AID434973 (Sanford-Burnham Center for Chemical Genomics, 2010)
